# Reference: the supplement of paper PMC3484114
# ± gives the standard deviation.
# Test system: OVCAR-3-derived ovarian cancer stem-like cells (spheroids)
# Assay: cell growth relative to untreated control; higher = more growth (less inhibition)
# Conditions: 2.29 µM; 96 h
# In short: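 Percent growth was calculated against untreated wells once blanks were subtracted and Grubbs outliers removed. The cells were OVCAR-3 spheroid-derived stem-like cells, trypsinized and plated at 50,000 cells/mL in stem cell medium on ultra-low attachment 96-well plates for a 24 h preincubation. They were then exposed to compounds at 2.29 uM for 96 h at 37°C, 5% CO2, in 4 replicate wells, and viability was measured by TOX8 resazurin fluorescence (ex 560/em 590 nm) after 4 h.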
row,SMILES,cell growth [%]
1,CN(C)c1ccc(/C=C/C(=O)[O-])cc1.CN(C)c1ccc(/C=C/C(=O)[O-])cc1.[Cu+2],97.6 ± 39
2,CC1=CC(=O)c2cccc(NC3=NCCO3)c21,92.8 ± 25
3,CC1CCCC(C(=O)/C(=C/c2cccc(Cl)c2)C(=O)C(=O)O)C1 (centres undefined),93.9 ± 27
4,Oc1[nH]c2ccccc2c1N=Nc1c(F)c(F)c(F)c(F)c1F,100 ± 13
5,C[C@H](CN1CC(=O)NC(=O)C1)N1CC(=O)NC(=O)C1,131 ± 20
6,CC(=O)N(C)c1ccc(Nc2cc(C)[nH]c3ccc4ncnc4c23)cc1,81.9 ± 23
7,O=Nc1ccc(O)c2ncccc12,82 ± 25
8,Cc1nc(N)nc(N)c1-c1ccc(Cl)c(Cl)c1,102 ± 13
9,C=C1C(=O)C2=CC1CCC(=O)C1(C)CCC(OC(C)=O)C(C)(C)C1CC2O (centres undefined),30.4 ± 11
10,CCOC(=O)/C=C/c1c(C)[nH]c(=O)[nH]c1=O,91.2 ± 25
11,Nc1ccccc1C(=O)NC(=O)Nc1ccc(Oc2ncc(Br)cn2)c(Cl)c1,61.6 ± 21
12,COc1nc(C(Cl)(Cl)Cl)c(Cl)c(OC)c1Cl,112 ± 17
13,CC1OC(CC(=O)O)CC2=C1C(=O)c1c(O)cccc1C2=O (centres undefined),130 ± 42
14,CC(C)[Si]1(C(C)C)OCC2OC(n3cnc4c(N)ncnc43)C(N)C2O[Si](C(C)C)(C(C)C)O1 (centres undefined),85.1 ± 22
15,N#CC(=C1C=CC(=NO)C=C1)c1ccc(Cl)cc1,91.1 ± 17
16,CC(C)C1=C(O)C2=C(C(=O)C1=O)C1(C)CCCC(C)(C)C1CC2O (centres undefined),134 ± 36
17,CC(=O)c1sc2c(c1OC(=O)c1ccc(Cl)cc1Cl)c(=O)n(-c1ccccc1)c(=S)n2-c1ccccc1,94.1 ± 24
18,NCCCNCCCCNCCCN,141 ± 34
19,Cc1ccc(/C=C2\CNC/C(=C\c3ccc(C)cc3)C2=O)cc1,44.5 ± 10
20,CN1C(c2ccccc2)CC(=NO)CC1c1ccccc1 (centres undefined),99.7 ± 13

row,SMILES,cell growth [%]
1,Cc1ccc([S+](c2ccccc2)c2cc(C)ccc2C)cc1.O=C(OC(C(=O)[O-])C(OC(=O)c1ccccc1)C(=O)O)c1ccccc1 (centres undefined),43.6 ± 5.1
2,CCN(CC)CCOC(=O)Cc1cccc2c(=O)cc(-c3ccccc3)oc12,91.6 ± 23
3,CC/C(=C(\c1ccccc1)c1ccc(OCCN(C)C)cc1)c1ccccc1,115 ± 14
4,COC1/C=C/OC2(C)Oc3c(C)c(O)c4c(c3C2=O)C(=O)C=C(NC(=O)/C(C)=C\C=C\C(C)C(OC=O)C(C)C(O)C(C)C(OC(C)=O)C1C)C4=O (centres undefined),66.6 ± 67
5,CC(C)(C)c1ccc(OC2CCO2)cc1 (centres undefined),89.3 ± 19
6,CCCCCCCCCCCCCCCCOCC(O)CO (centres undefined),126 ± 28
7,COc1ccc(/C(=N/O)C(c2ccc(OC)cc2)C2C(=O)Oc3ccccc32)cc1 (centres undefined),73.1 ± 14
8,CCN(CC)CCCNc1ncc(C)c2[nH]c3ccncc3c12,82.7 ± 8.6
9,Cc1c(Cl)cccc1NC(=O)c1cccc([N+](=O)[O-])c1O,106 ± 20
10,CS(=O)(=O)OCCCCOS(C)(=O)=O,121 ± 16
11,CC1(O)C=CC(=O)C=C1,116 ± 12
12,COc1cc2c(c(OC)c1OC)-c1ccc(OC)c(=O)cc1[C@@H](NC(=O)c1ccccc1)CC2,30.8 ± 5.6
13,COc1cc2c[n+](C)c3c4cc5c(cc4ccc3c2cc1OC)OCO5,48.7 ± 21
14,CC(Cc1ccccc1)NC1=NCCO1 (centres undefined),88.1 ± 13
15,COc1cc(NC(C)CCCN)c2ncccc2c1 (centres undefined),56.5 ± 7
16,CC(C)=CCC1=C(O)c2ccccc2C(=O)C1=O,109 ± 28
17,CC(=O)SC(SC(C)=O)SC(C)=O,97.1 ± 26
18,Cc1nc(Cl)c(C)c(Cl)n1,88.2 ± 11
19,O=C1Oc2ccccc2C(=O)/C1=C1\C=C(c2ccccc2)SS1,158 ± 71
